# NS1 inh = inhibitors of influenza NS1 protein function; 270,000 compounds, 0.4% hits; Potency, µM (top dose mostly 46.1 µM), for inactives: top-dose activity, positive = more growth; calls by dose curve; note: actives are rising curves; nearly all actives have a fitted effect of over 50% in size
#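 OD600 was taken as the measure of yeast growth restored by compound in an NS1-expressing S. cerevisiae strain. Cells had been washed out of glucose medium and diluted 1:100 into galactose -URA medium, pH 6.0.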
# RE007 growth inh = less growth of the S. pombe RE007 Vpr strain | Potency, µM (series often up to 92.2 µM), inactives show top-dose activity change, negative = less growth, actives largely listed as inhibitors | S. pombe RE007 Vpr strain, BacTiter-Glo ATP luminescence, 24 h | 360,000 compounds, 0.21% hits | AID 651644; active = well fitted falling curve with a large enough effect; inconclusive = small, poorly fitted or top-dose-only effect; inactive = no such curve, though single readings can be large or run the other way; note: % is set by controls: 0 for no effect and ±100 for the full control effect; nearly all actives have a fitted effect of over 50% in size
#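 Fission yeast RE007 carrying one integrated HIV-1 vpr copy, seeded at OD 0.01 in PMG+AL medium with 23 nL pinned compound. Grown 24 h at 30 degrees; viability read by BacTiter-Glo luminescence after 5 min.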
# LmPK inhibitor = blocks Leishmania mexicana pyruvate kinase activity; Potency, µM (series often up to 57.5 µM), without a hit: top-dose activity change, negative = inhibition, usual class: inhibitors; Q27686; purified LmPK, Kinase-Glo ATP luminescence, 1 h; 290,000 compounds, 0.37% hits; note: % is set by controls: 0 for no effect and ±100 for the full control effect
# Target sequence (Q27686 whole entry, looked up): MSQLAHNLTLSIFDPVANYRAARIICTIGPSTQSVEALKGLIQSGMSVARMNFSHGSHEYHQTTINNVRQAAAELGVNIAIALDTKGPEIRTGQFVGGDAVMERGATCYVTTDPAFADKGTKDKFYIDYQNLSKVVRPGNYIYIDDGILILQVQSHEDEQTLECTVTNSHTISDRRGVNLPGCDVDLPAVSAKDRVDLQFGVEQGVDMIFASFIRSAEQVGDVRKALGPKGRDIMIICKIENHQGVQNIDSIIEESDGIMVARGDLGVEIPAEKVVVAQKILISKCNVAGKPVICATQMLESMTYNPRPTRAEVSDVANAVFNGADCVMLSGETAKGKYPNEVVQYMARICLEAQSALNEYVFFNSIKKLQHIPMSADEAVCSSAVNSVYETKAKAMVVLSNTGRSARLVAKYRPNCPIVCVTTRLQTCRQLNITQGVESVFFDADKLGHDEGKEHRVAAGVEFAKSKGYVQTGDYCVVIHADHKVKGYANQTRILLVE
#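 In 50 mM imidazole pH 7.2 with 7 mM MgCl2, LmPK (0.1 nM) turned over PEP (0.5 mM) and ADP (0.1 mM) for 1 h at room temperature. Luciferase read-out of ATP.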
# TbPYK inhibitor = blocks Trypanosoma brucei pyruvate kinase. Q57TT1. 410,000 compounds, 0.12% hits. Potency, µM (doses to about 76.8 µM), inactives show top-dose activity, negative = inhibition, actives largely listed as inhibitors. TbPYK enzyme, Kinase-Glo Plus ATP luminescence, 45 min; note: % is set by controls: 0 for no effect and ±100 for the full control effect; nearly all actives have a fitted effect of over 50% in size
#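 Luminescent Kinase-Glo Plus end-point after 45 min room-temperature reaction of T. brucei pyruvate kinase started with 130 uM ADP (final). Buffer TEA 50 mM pH 7.2 with KCl, MgCl2, BSA, Tween-20; titration-based qHTS with fitted concentration-effect curves.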
# AMA1-RON2 inh = AMA1-RON2 (P. falciparum) interaction inhibition | Potency, µM (top dose mostly 58.2 µM), for the others: at the highest dose activity change, negative = inhibition, most hits filed as inhibitors | 360,000 compounds, 0.2% hits | AlphaScreen AMA1-biotinylated RON2 peptide binding;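 note: 0% = vehicle wells and -100% = peptide control; nearly all actives have a fitted effect of over 45% in size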
#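 AMA1 (3D7) with his tag at 25 nM final met compounds first, then biotinylated RON2 peptide at 25 nM; detection used donor plus acceptor beads, 10 µg/mL apiece, read by AlphaScreen after 30 min at room temperature.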
# The depositor's hits bear a star; ? = inconclusive; . = no result given; [ ] = another dose, or the depositor's remark. A selection: hits, their analogues and other compounds. The true share with any hit is near 0.92%. Unless noted, calls come from the whole dose curve; as a rule, active = well fitted curve in the direction sought with a large enough effect; inconclusive = small, poorly fitted or top-dose-only effect, or another doubt; inactive = no such curve, though single readings can be large; an effect the other way counts as inactive or inconclusive. Potency is the fitted concentration of half-maximal effect.
SMILES,NS1 inh,RE007 growth inh,LmPK inhibitor,TbPYK inhibitor,AMA1-RON2 inh
Nc1cc(C2CCCC2)nn1-c1ccccc1,21.2%,-21.2%,14.1µM*,-9.4%,-4.9%
Cc1cc(C)n2nc(-c3ccc(F)cc3)nc2n1,7.3%,-10.5%,?,-8.0%,8.1%
Cc1c([N+](=O)[O-])cc(N2C(=O)C=CC2=O)cc1[N+](=O)[O-],.,-15.7%,.,25.1µM*,-8.9%
O=C(Nc1cccc2c(=O)cc(-c3nn[nH]n3)oc12)c1ccc(OCCCCc2ccccc2)cc1,.,.,.,0.0%,.
CC(C)(C)C1=CC(=O)C(=O)C(C(C)(C)C)=C1,-19.2%,12.5%,14.1µM*,8.91µM*,1.4%
CCOCCCNC(=O)/C(C#N)=C/c1ccc([N+](=O)[O-])o1,.,44.7µM*,5.6%,0.4%,7.2%
O=C(Nc1ccc(O)c(-c2nc3ccccc3o2)c1)C1(c2ccc(Cl)cc2)CCCC1,-12.6%,4.8%,-0.2%,-0.4%,68.4%[11.6 µM]
COc1cccc(NC(=O)C2CC(=O)n3cnnc3S2)c1 (stereo unspecified),-55.0%,35.5µM*,4.8%,-7.9%,?
COc1cccc(CC(=O)Nc2ccc(-c3nc4ccccc4s3)cc2)c1,.,.,.,2.9%,.
COc1cccc(-c2nc(-c3ccccn3)no2)c1,-17.9%,?,12.6µM*,?,0.1%
COc1cc(-c2n[nH]c(=S)n2-c2cccc(C(F)(F)F)c2)cc(OC)c1OC,?,-12.2%,?,?,72.5%
CCOc1cc2c(cc1OCC)C(CC(=O)O)N(C(=O)Nc1ccc(Br)c(C)c1)CC2 (stereo unspecified),.,.,.,-3.9%,.
COCCN=c1scc(-c2ccc3c(c2)NC(=O)CO3)n1/N=C(\C)c1ccc(O)cc1,9.7%,1.4%,4.4%,-4.5%,3.5%
C[C@H](CN1c2ccccc2Sc2cccnc21)N(C)C,.,.,.,-9.6%,.
Cc1cc(-c2n[nH]c(=S)n2/N=C/c2cc([N+](=O)[O-])ccc2Cl)n[nH]1,?,11.4%,15.2%,3.98µM*,6.7%[11.6 µM]
CCN(CC)CCOC(=O)C(Cc1ccco1)Cc1cccc2ccccc12 (stereo unspecified),.,5.3%,.,5.1%,25.1µM*
Cc1cccn2c1nc(=S)n2C(=O)c1ccco1,6.7%,4.3%,10µM*,-25.1%,14.1%
Nc1ccccc1N=Nc1ccccc1N,-52.6%,?,-7.7%,-3.7%,31.6µM*
O=C(CSc1cn(CC(=O)N2CCCC2)c2ccccc12)Nc1cc(C(F)(F)F)ccc1Cl,.,.,.,-6.5%,.
COc1cc(-c2n[nH]c(=S)n2-c2ccccc2C(F)(F)F)cc(OC)c1OC,-0.2%,18.8%,17.8µM*,?,58.9%
Cc1csc2nc(COC(=O)c3ccc(NC(=O)c4ccccc4Br)cc3)cc(=O)n12,.,.,.,-0.4%,.
O=C(/C=C\Nc1ccccn1)c1ccc(Cl)cc1,-10.8%,-19.0%,12.6µM*,-14.9%,2.8%
COC(=O)C1=C(c2cccc(OCc3ccccc3)c2)C[C@@H]2CC[C@H]1N2C(=O)NCc1ccc(N(C)C)cc1,.,7.0%,.,-7.2%,11.2µM*
O=C(O)/C=C\c1c2ccc(=O)c(O)c-2oc2c(O)c(O)ccc12,10.4%,.,.,.,.
CCOC(=O)c1ccc(N2CCN(c3ccccc3F)CC2)c(NC(=O)Nc2ccc(Cl)c(Cl)c2)c1,.,.,.,1.4%,.
SMILES,NS1 inh,RE007 growth inh,LmPK inhibitor,TbPYK inhibitor,AMA1-RON2 inh
CCOCCCNC(=O)/C(C#N)=C/c1ccc(-c2ccc(S(=O)(=O)N3CCOCC3)cc2)o1,15.9%,.,-0.4%,4.1%,3.1%
O=C1C(Cl)=C(N2CCCCC2)C(=O)C(Cl)=C1c1cnc(N2CCCCC2)s1,0.4%,-25.5%,20µM*,?,8.91µM*
CCCCc1nn2c(=O)cc(COC(=O)CNC(=O)c3ccccc3C)nc2s1,.,.,.,-5.1%,.
O=C(c1ccco1)N1CCN(C(=O)c2cc(-c3ccncc3)nc3ccc(Br)cc23)CC1,-64.1%,-24.8%,.,-5.2%,4.2%
Cc1cccc(NS(=O)(=O)c2ccc3c(c2)OCC(C(=O)N2CCCC2)O3)c1C (stereo unspecified),.,.,.,1.5%,.
CCCc1cc(-c2n[nH]c(=S)n2CC)cs1,.,7.3%,?,8.91µM*,78.9%
O=[N+]([O-])c1cccc(/C=N/n2c(-c3cccnc3)n[nH]c2=S)c1,?,9.4%,11.1%,2.24µM*,50.0%
CO[C@@H]1[C@@H](OC2OC(C)C(OC3CC(C)(O)C(OC(=O)CC(C)C)C(C)O3)C(N(C)C)C2O)[C@@H](CC=O)C[C@@H](C)C(=O)/C=C\C2O[C@H]2C[C@@H](C)OC(=O)C[C@H]1OC(C)=O (stereo partly specified),.,.,.,-5.3%,.
CN(Cc1ccccc1)C(=O)c1ccc2c(c1)N(Cc1ccccc1F)C(=O)c1ccccc1S2(=O)=O,.,.,.,7.7%,.
Cc1ccc2c(c1)CC1(CN2C)C(=O)OC(C)(C)OC1=O,7.9%,-11.0%,15.8µM*,-2.1%,-5.1%
CCCCS(=O)(=O)CC(O)CSc1nc(-c2ccc(C)cc2)cc(-c2ccccc2)c1C#N (stereo unspecified),.,.,.,-7.8%,.
c1ccc(-c2noc(-c3cccnc3)n2)nc1,?,-10.5%,14.1µM*,-29.0%,24.4%
O=C(CSc1cccc2cccnc12)N1CCCC1,-34.6%,44.7µM*,-5.3%,?,18.1%
O=S(=O)(Nc1ccc(O)c2ccccc12)c1cccs1,-40.8%,-9.0%,11.2µM*,-16.4%,-8.5%
CCCOc1ccc(N2C(=O)CC(N3CCC(O)(c4cccc(C(F)(F)F)c4)CC3)C2=O)cc1 (stereo unspecified),-130.2%,31.6µM*,1.0%,-6.1%,0.4%
N#Cc1c(NC(=O)C(F)(F)F)sc2c3c(=O)c4ccccc4c(=O)c=3oc3ccccc3c12,-1.7%,.,.,.,.
Cc1nn(C(=O)c2cccc(Cl)c2)c(C)c1S(=O)(=O)N1CCOCC1,.,.,.,-0.7%,.
N=C1C=CC(=C(c2ccc(N)cc2)c2ccc(N)cc2)C=C1,-4.5%,?,.,?,14.1µM*
CCN(CC)c1ccc(C(=C2C=CC(=[N+](CC)CC)C=C2)c2ccccc2)cc1,.,4.47µM*,.,?,11.2µM*
N#Cc1c(-c2ccco2)c2c([nH]c1=S)CCCC2,?,7.7%,3.2%,17.8µM*,-15.7%
Cc1ccc(NS(=O)(=O)c2ccc(CCC(=O)NC3CC3)cc2)cc1,2.2%,-8.8%,4.1%,-1.7%,0.9%

# Bioassay records: PubChem, National Center for Advancing Translational Sciences (NCATS)
